The record followed here is PubChem BioAssay (EPA / NIEHS).

Results filed as inconclusive are left out. The source made the active and inactive calls. How the source made its calls: active means hit-call score of the fitted dose curve at least 0.9, where 1 is the maximum; inconclusive means response in the unintended direction; inactive means score below 0.9.

Chain of rat Opioid Receptor, Non-selective Binding, Oprm1 (gene 25601) (P33535 whole entry, looked up): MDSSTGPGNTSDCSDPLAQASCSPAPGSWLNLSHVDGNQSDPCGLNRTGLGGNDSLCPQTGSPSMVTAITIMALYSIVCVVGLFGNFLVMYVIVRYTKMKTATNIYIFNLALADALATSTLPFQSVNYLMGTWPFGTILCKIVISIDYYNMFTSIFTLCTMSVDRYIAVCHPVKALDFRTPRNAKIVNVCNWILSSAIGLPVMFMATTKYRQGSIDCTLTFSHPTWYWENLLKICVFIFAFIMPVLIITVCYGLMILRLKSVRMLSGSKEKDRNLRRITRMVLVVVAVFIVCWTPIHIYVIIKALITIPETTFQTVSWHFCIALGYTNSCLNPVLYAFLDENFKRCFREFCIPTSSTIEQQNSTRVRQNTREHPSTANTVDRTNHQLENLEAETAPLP
Chain of rat Vasopressin 1 Receptor (V1), Avpr1a (gene 25107) (P30560 whole entry, looked up): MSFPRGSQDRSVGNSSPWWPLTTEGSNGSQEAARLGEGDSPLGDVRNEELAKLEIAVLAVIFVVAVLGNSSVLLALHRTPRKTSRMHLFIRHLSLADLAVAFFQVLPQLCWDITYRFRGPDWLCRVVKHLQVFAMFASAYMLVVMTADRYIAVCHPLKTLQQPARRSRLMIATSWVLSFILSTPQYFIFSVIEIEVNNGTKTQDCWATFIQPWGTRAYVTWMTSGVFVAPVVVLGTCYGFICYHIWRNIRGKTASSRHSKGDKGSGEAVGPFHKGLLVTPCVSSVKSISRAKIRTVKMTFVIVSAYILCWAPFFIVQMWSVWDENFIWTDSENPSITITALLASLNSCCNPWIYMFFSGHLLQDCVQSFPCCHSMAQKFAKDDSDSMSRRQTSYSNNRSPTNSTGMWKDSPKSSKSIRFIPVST
Chain of rat Neonicotinoid receptor (NNR), Chrna7 (gene 25302) (Q05941 whole entry, looked up): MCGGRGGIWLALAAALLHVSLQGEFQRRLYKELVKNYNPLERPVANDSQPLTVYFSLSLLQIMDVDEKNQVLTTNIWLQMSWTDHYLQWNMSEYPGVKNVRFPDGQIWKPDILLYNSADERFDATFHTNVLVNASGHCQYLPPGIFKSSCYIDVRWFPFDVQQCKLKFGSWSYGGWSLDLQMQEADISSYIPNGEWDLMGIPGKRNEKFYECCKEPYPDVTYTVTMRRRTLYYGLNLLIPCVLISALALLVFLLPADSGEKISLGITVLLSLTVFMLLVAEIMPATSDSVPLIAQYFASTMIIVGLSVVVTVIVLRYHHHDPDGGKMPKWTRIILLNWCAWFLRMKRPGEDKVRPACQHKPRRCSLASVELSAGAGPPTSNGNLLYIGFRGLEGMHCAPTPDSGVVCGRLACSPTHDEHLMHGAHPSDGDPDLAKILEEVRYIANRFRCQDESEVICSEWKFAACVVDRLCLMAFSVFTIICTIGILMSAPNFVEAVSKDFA

The first test has as its target rat Neonicotinoid receptor (NNR), Chrna7 (gene 25302) (UniProt Q05941). Nature of the test: NVS_LGIC_rNNR_BungSens: NovaScreen (NVS) Ligand-Gated Ion Channel Assay for rat Neonicotinoid receptor (NNR) (AID 2283315). The procedure, abridged: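 Rat cortical membrane preparation incubated 2.5 h with tritiated or iodinated radioligand and test chemical. Bound radioactivity was filtered and counted by scintillation, and displacement was analysed against DMSO.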
As to `CC[C@H]1CC[C@H](NCc2cc3c(cc2OC)[C@H]2C[C@H]2C(=O)N3C)[C@H](c2ccccc2)N1`, the result was inactive.
With `CNS(=O)(=O)c1cc(C(=O)N2CCC(CCN3C4CCC3CC(n3c(C)nc5ccccc53)C4)(c3cccc(F)c3)CC2)c(Cl)cc1F` (centres undefined), the AC50 (in general, the concentration giving half of the maximal activity seen) is 26.3 µM (active).
As for `COc1ccc(-n2nc(C(F)F)cc2-c2ccc(S(C)=O)cc2)cc1` (centres undefined), the compound was called inactive.
On the same count and under the same terms, in the case of `Cc1[nH]cnc1C[C@H]1CCc2c(C)c3ccccc3n2C1=O` it was “inactive”; in that of `O=C(NS(=O)(=O)/C=C/c1ccccc1)c1ccc(F)cc1Cl`, “inactive”.
On the same count and under the same terms, in the case of `CC(C)CCO` it was “inactive”; in that of `COc1cccc(-c2ccc(/C=C\CN3CCCCCC3)cc2Cl)c1`, “inactive”; in that of `CCOC(=O)CC(CC(=O)OCC)(OC(C)=O)C(=O)OCC`, “inactive”.
For the compound `CCn1nc(Cc2ccccc2)cc1C1CCN(C[C@H]2C[C@H](N(C)[C@@H](C(=O)O)C(C)C)C[C@@H]2c2cccc(F)c2)CC1`, the half-maximal activity concentration (AC50) was 15.5 µM (active).

A further test has as its target rat Vasopressin 1 Receptor (V1), Avpr1a (gene 25107) (UniProt P30560). Nature of the test: NVS_GPCR_rV1: NovaScreen (NVS) G Protein-Coupled Receptor Assay for rat Vasopressin 1 Receptor (V1) (AID 2283316). As for the experimental part:
NVS_GPCR_rV1 is a biochemical, single-readout assay that uses extracted gene-proteins from Rat liver membranes in a tissue-based cell-free assay. Measurements were taken 1.5 hours after chemical dosing in a 48-well plate.NVS_GPCR_rV1 is one of one assay component(s) measured or calculated from the NVS_GPCR_rV1 assay. It is designed to make measurements of radioligand binding, a form of binding reporter, as detected with scintillation counting signals by Filter-based radiodetection technology.Data from the assay component NVS_GPCR_rV1 was analyzed into 1 assay endpoint. This assay endpoint, NVS_GPCR_rV1, was analyzed in the positive analysis fitting direction relative to DMSO as the negative control and baseline of activity. Using a type of binding reporter, loss-of-signal activity can be used to understand changes in the binding as they relate to the gene Avpr1a. Furthermore, this assay endpoint can be referred to as a primary readout, because the performed assay has only produced 1 assay endpoint. To generalize the intended target to other relatable targets, this assay endpoint is annotated to the gpcr intended target family, where the subfamily is rhodopsin-like receptor.
Binding assays used specific radioligands (tritiated, iodinated) with non-radioactive competitive displacement ligands in agonist or antagonist protocols (as indicated) and various reference compounds and inhibitors to titrate specific binding to receptors and transporters. Most enzyme assays (CYPs, kinases, phosphatases, proteases, HDACs) used recombinant protein and specific substrates (fluorescence mostly, some colorimetric and radioactive) and inhibitors, followed by a biochemical separation of substrate and product. All assays for the biochemical HTS were initially run in duplicate at a single concentration (10 uM for CYP450 assays and 25 uM for all others). Assay-chemical combinations meeting a pre-defined threshold (e.g., 30% inhibition and other criteria defined below) were then run in singleton concentration-response format with maximum concentration of 20 uM for CYPs and 50 uM for all others. […]
On to `CCCN(C1CCN(C(=O)C2CCNCC2)CC1)[C@@H]1CCc2ccc(OC)cc2C1`, for which the call was inactive.
The same measure, in the same setting: in the case of `O=C(CCCCCCCCc1cccnc1)N1CCC(C=C(c2ccccc2)c2ccccc2)CC1` it was “inactive”; in that of `Cc1ccc(N)cc1O`, “inactive”.

Another test deals with rat Opioid Receptor, Non-selective Binding, Oprm1 (gene 25601) (UniProt P33535). Nature of the test: NVS_GPCR_rOpiate_NonSelective: NovaScreen (NVS) G Protein-Coupled Receptor Assay for rat Opioid Receptor, Non-selective Binding (AID 2283318). An outline of the steps:
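Filter-based radioligand displacement using rat forebrain membrane preparations, measured 1.5 h post-dosing. Single-concentration duplicate screen at 25 uM, follow-up in concentration series; activity taken as signal loss relative to DMSO.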
As to `CC[C@H]1CC[C@H](NCc2cc3c(cc2OC)[C@H]2C[C@H]2C(=O)N3C)[C@H](c2ccccc2)N1`, the AC50 is 2.58 µM (active).
Same read-out and setting: for `CNS(=O)(=O)c1cc(C(=O)N2CCC(CCN3C4CCC3CC(n3c(C)nc5ccccc53)C4)(c3cccc(F)c3)CC2)c(Cl)cc1F` (centres undefined) the value was 10.1 µM (active).
Consider `CCc1cc(SCc2sc(-c3ccc(C(F)(F)F)cc3)nc2CN2CCN(c3ccc(OC)cc3)CC2)ccc1OCC(=O)O`, for which the call was inactive.
Turning to `Cc1[nH]cnc1C[C@H]1CCc2c(C)c3ccccc3n2C1=O`, the AC50 was 9.93 µM (active).
As to `CCN(C(=O)c1cc(C)cc(OC[C@H](C)Nc2ccncc2)c1)C(C)C`, the outcome was inactive.
Turning to `CN(C)c1ccc(N=NS(=O)(=O)O)cc1`, the AC50 is 31.6 µM (active).
Still for that read-out and setting: in the case of `COc1cccc(-c2ccc(/C=C\CN3CCCCCC3)cc2Cl)c1` it was 11.2 µM (active).
Still for that read-out and setting: in the case of `CCn1nc(Cc2ccccc2)cc1C1CCN(C[C@H]2C[C@H](N(C)[C@@H](C(=O)O)C(C)C)C[C@@H]2c2cccc(F)c2)CC1` it was 4.11 µM (active).
In the case of `O=C(O)CC(O)C(=O)O` (centres undefined), the result was inactive.

Another test relates to NCBI gene 24521. Nature of the test: NVS_IC_rKATPCh: NovaScreen (NVS) Ion Channel Assay for rat Potassium Channel, ATP-Sensitive (KATPCh) (AID 2283319). The procedure, abridged:
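Primary duplicate screen at 25 uM, then singleton concentration series to 50 uM maximum, in a rat cortex membrane radioligand displacement assay. Binding measured by filtration and scintillation 2 h post-dose; DMSO baseline.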
On to `CCc1cc(SCc2sc(-c3ccc(C(F)(F)F)cc3)nc2CN2CCN(c3ccc(OC)cc3)CC2)ccc1OCC(=O)O`, for which the AC50 was 35.9 µM (active).
Turning to `CN(C)c1ccc(N=NS(=O)(=O)O)cc1`, the outcome was inactive.
The same measure, in the same setting: in the case of `CCCCCCCCO` it was “inactive”.
On to `CCOc1cccc(-n2cc(C(=O)N3CCN(c4cc(C(=O)O)c5ccccc5c4)CC3)nc2-c2ccc(C)cc2)c1`, for which the AC50 was 21.2 µM (active).

System in the next test: not listed separately
The experiment in a line: NVS_IC_rCaDHPRCh_L: NovaScreen (NVS) Ion Channel Assay for rat Calcium Channel, Type L, Dihydropyridine Site (CaDHPRCh_L) (AID 2283320). As for the experimental part: NVS_IC_rCaDHPRCh_L is a biochemical, single-readout assay that uses extracted gene-proteins from Rat cortical membranes in a tissue-based cell-free assay. Measurements were taken 1 hour after chemical dosing in a 48-well plate.NVS_IC_rCaDHPRCh_L is one of one assay component(s) measured or calculated from the NVS_IC_rCaDHPRCh_L assay. It is designed to make measurements of radioligand binding, a form of binding reporter, as detected with scintillation counting signals by Filter-based radiodetection technology.Data from the assay component NVS_IC_rCaDHPRCh_L was analyzed into 1 assay endpoint. This assay endpoint, NVS_IC_rCaDHPRCh_L, was analyzed in the positive analysis fitting direction relative to DMSO as the negative control and baseline of activity. Using a type of binding reporter, loss-of-signal activity can be used to understand changes in the binding as they relate to the gene Cacna1a. Furthermore, this assay endpoint can be referred to as a primary readout, because the performed assay has only produced 1 assay endpoint. To generalize the intended target to other relatable targets, this assay endpoint is annotated to the ion channel intended target family, where the subfamily is calcium channel.
Binding assays used specific radioligands (tritiated, iodinated) with non-radioactive competitive displacement ligands in agonist or antagonist protocols (as indicated) and various reference compounds and inhibitors to titrate specific binding to receptors and transporters. Most enzyme assays (CYPs, kinases, phosphatases, proteases, HDACs) used recombinant protein and specific substrates (fluorescence mostly, some colorimetric and radioactive) and inhibitors, followed by a biochemical separation of substrate and product. All assays for the biochemical HTS were initially run in duplicate at a single concentration (10 uM for CYP450 assays and 25 uM for all others). Assay-chemical combinations meeting a pre-defined threshold (e.g., 30% inhibition and other criteria defined below) were then run in singleton concentration-response format with maximum concentration of 20 uM for CYPs and 50 uM for all others. Each assay was run with positive and negative controls, and concurrent controls on every plate. The follow-up (secondary) screen tested active chemical-pairs in concentration series, as well as a few additional assays not tested in the primary screen, some selected negative inactives, and several cases re-run in the concentration series for confirmatory purposes.
`CCCN(C1CCN(C(=O)C2CCNCC2)CC1)[C@@H]1CCc2ccc(OC)cc2C1`: the outcome was inactive.
Same read-out and setting: in the case of `CCOC(=O)COc1ccc2c(c1)CC(NCC(O)c1cccc(Cl)c1)CC2` (centres undefined) it was “inactive”.
Consider `CNS(=O)(=O)c1cc(C(=O)N2CCC(CCN3C4CCC3CC(n3c(C)nc5ccccc53)C4)(c3cccc(F)c3)CC2)c(Cl)cc1F` (centres undefined), for which the AC50 was 6.97 µM (active).
For `CCc1cc(SCc2sc(-c3ccc(C(F)(F)F)cc3)nc2CN2CCN(c3ccc(OC)cc3)CC2)ccc1OCC(=O)O`, the half-maximal activity concentration (AC50) is 15.9 µM (active).
On to `Cc1[nH]cnc1C[C@H]1CCc2c(C)c3ccccc3n2C1=O`, for which the AC50 is 1.5 µM (active).
The same measure, in the same setting: for `CCOC(=O)c1ccc(C2CCC(NC[C@H](O)COc3ccc(O)c(NS(C)(=O)=O)c3)CC2)cc1` (some centres undefined) the value was 18.4 µM (active); for `O=P(OC(CCl)CCl)(OC(CCl)CCl)OC(CCl)CCl`, 6.41 µM (active); for `COc1cccc(-c2ccc(/C=C\CN3CCCCCC3)cc2Cl)c1`, 0.555 µM (active).
On the same count and under the same terms, for `CCn1nc(Cc2ccccc2)cc1C1CCN(C[C@H]2C[C@H](N(C)[C@@H](C(=O)O)C(C)C)C[C@@H]2c2cccc(F)c2)CC1` the value was 4.21 µM (active).

For the next test, the target named is Sodium channel protein type 1 subunit alpha (Rattus norvegicus) (UniProt P04774). The experiment in a line: NVS_IC_rNaCh_site2: NovaScreen (NVS) Ion Channel Assay for rat Sodium Channel, Site 2 (NaCh) (AID 2283322).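 Further: hit means loss of radioligand binding signal relative to DMSO so AC50 marks displacement.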 An outline of the steps:
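Initial duplicate single-point testing at 25 uM, followed by concentration-response runs for actives. Binding of radioligand to rat forebrain membranes quantified after 1 h via filter-based radiodetection.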
For `CCCN(C1CCN(C(=O)C2CCNCC2)CC1)[C@@H]1CCc2ccc(OC)cc2C1`, the half-maximal activity concentration (AC50) is 7.66 µM (active).
As to `CC(C)CC(C)(O)C#CC(C)(O)CC(C)C` (centres undefined), the outcome was inactive.
With `CCOC(=O)COc1ccc2c(c1)CC(NCC(O)c1cccc(Cl)c1)CC2` (centres undefined), the AC50 is 6.7 µM (active).
The same measure, in the same setting: for `Nc1ccc(Nc2ccccc2)cc1` the value was 5.39 µM (active); for `CC[C@H]1CC[C@H](NCc2cc3c(cc2OC)[C@H]2C[C@H]2C(=O)N3C)[C@H](c2ccccc2)N1`, 0.163 µM (active); for `CNS(=O)(=O)c1cc(C(=O)N2CCC(CCN3C4CCC3CC(n3c(C)nc5ccccc53)C4)(c3cccc(F)c3)CC2)c(Cl)cc1F` (centres undefined), 13.1 µM (active).
On the same count and under the same terms, in the case of `CCc1cc(SCc2sc(-c3ccc(C(F)(F)F)cc3)nc2CN2CCN(c3ccc(OC)cc3)CC2)ccc1OCC(=O)O` it was 25 µM (active).
Take `COc1ccc(-n2nc(C(F)F)cc2-c2ccc(S(C)=O)cc2)cc1` (centres undefined): the compound was called inactive.
In the case of `Cc1[nH]cnc1C[C@H]1CCc2c(C)c3ccccc3n2C1=O`, the AC50 is 10.4 µM (active).
Same read-out and setting: for `O=c1[nH]c2ccc(S(=O)CCN3CCC(Cc4ccc(F)cc4)CC3)cc2o1` (centres undefined) the value was 6.76 µM (active); for `CCN(C(=O)c1cc(C)cc(OC[C@H](C)Nc2ccncc2)c1)C(C)C`, 10.1 µM (active).
With `CCCCC(CC)COC(=O)CCCCCCCCC(=O)OCC(CC)CCCC` (centres undefined), the compound was classed as inactive.
`CCOC(=O)c1ccc(C2CCC(NC[C@H](O)COc3ccc(O)c(NS(C)(=O)=O)c3)CC2)cc1` (some centres undefined): the AC50 is 3.33 µM (active).
On to `O=P(OC(CCl)CCl)(OC(CCl)CCl)OC(CCl)CCl`, for which the call was inactive.
Take `COCCOc1cc2cc(C(=O)NC3CCN(C(C)C)CC3)n(CC(=O)Nc3ccc(Cl)cn3)c2cn1`: the AC50 is 25.8 µM (active).
On the same count and under the same terms, for `CCOc1cccc(-n2cc(C(=O)N3CCN(c4cc(C(=O)O)c5ccccc5c4)CC3)nc2-c2ccc(C)cc2)c1` the value was 7.07 µM (active).
The same measure, in the same setting: for `COc1cccc(-c2ccc(/C=C\CN3CCCCCC3)cc2Cl)c1` the value was 1.33 µM (active); for `CCn1nc(Cc2ccccc2)cc1C1CCN(C[C@H]2C[C@H](N(C)[C@@H](C(=O)O)C(C)C)C[C@@H]2c2cccc(F)c2)CC1`, 17.4 µM (active).
Take `CCCCCCc1ccc(O)cc1O`: the compound was called inactive.
Same read-out and setting: for `O=C(O)CC(O)C(=O)O` (centres undefined) the value was “inactive”.
